# Results published in PubChem BioAssay (Tox21).
# A number with no mark means an inactive call. Calls of active or inactive are those of the source. Calls come from the whole dose curve; as a rule, active = well fitted curve in the direction sought with a large enough effect in the repeat runs; inconclusive = weak or mixed curves; inactive = flat fitted curve, though single readings scatter.
# Test: qHTS assay to test for compound auto fluorescence at 590 nm (red) in HepG2 cell free culture (AID 720684)
# Conditions: cell-free medium autofluorescence, red 540/590 nm; series mostly up to 91.3 µM; fluorescence, % of Rose Bengal: at the top concentration
# Method in brief: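 Compounds are added to culture medium (MEM, 10% FBS) lacking cells, then fluorescence is read at excitation 540 nm, emission 590 nm, with Rose Bengal sodium as the equivalency standard.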
# % is set by controls: 0 for no effect and ±100 for the full control effect.
Compound,"fluorescence, % of Rose Bengal",outcome
O=CCCc1ccccc1,-0.11%,–
CC1=C2[C@H](/C=C(\C)C(=O)O)CC[C@@H](C)[C@H]2CC1,-0.183% [at 95.7 µM],–
Oc1ccccc1F,-0.0102%,–
CCOc1ccc(NC(N)=O)cc1,0.141%,–
COc1ccc2nc(NC(=O)Nc3ccccc3)sc2c1,-0.0774% [at 46 µM],–
CCC/C=C/CO,0.18%,–
CN1C(=O)CC(c2ccccc2)C1=O (configuration not stated),-0.0079% [at 46 µM],–
Cc1ccc(C(C)C)cc1O,0.0015%,–
Cc1c[nH]c(=S)[nH]c1=O,-0.0041%,–
CC1=NN(c2cc(Cl)c(S(=O)(=O)O)cc2Cl)C(=O)C1N=Nc1ccc(S(=O)(=O)O)cc1 (configuration not stated),0.0592%,–
CCOc1ccc(OCC)c(Cl)c1,-0.0223%,–
Cc1ccc([N+](=O)[O-])c(N)c1,-0.211%,–
CCCCN1C[C@H](O)[C@@H](O)[C@H](O)[C@H]1CO,-0.0826% [at 46 µM],–
CN1CCN(C2=Nc3ccccc3Oc3ccc(Cl)cc32)CC1,-0.256% [at 18.6 µM],–
CC(C)O,–,inactive
CN1[C@@H]2CC[C@H]1CC(OC(=O)c1c[nH]c3ccccc13)C2 (some centres not stated),-0.163% [at 46 µM],–
CN1CCC[C@@H]1Cc1c[nH]c2ccc(CCS(=O)(=O)c3ccccc3)cc12,-0.001% [at 46 µM],–
CC1CN(c2ccccc2)NC1=O (configuration not stated),0.0539%,–

Compound,"fluorescence, % of Rose Bengal",outcome
CC(C)=CCCC(C)CCOC=O (configuration not stated),-0.0232%,–
CCOC(=O)CS,0.0354% [at 95.7 µM],–
Cc1cc2c(s1)Nc1ccccc1N=C2N1CCN(C)CC1,0.479% [at 46 µM],–
O=C1CCCCC1C1CCCCC1 (configuration not stated),-0.134%,–
CCC(=O)c1ccc2c(c1)N(CCCN(C)C)c1ccccc1S2,0.0214% [at 46 µM],–
CN(C)CCOc1ccccc1Cc1ccccc1,0.0869% [at 46 µM],–
CCOc1ccc(NS(=O)(=O)c2ccc(N)cc2)nn1,0.0984% [at 46 µM],–
Cn1cnc2c(F)c(Nc3ccc(Br)cc3Cl)c(C(=O)NOCCO)cc21,0.0683% [at 46 µM],–
CCCCCCCCCCCCCCCCOP(=O)([O-])OCC[N+](C)(C)C,-0.124% [at 46 µM],–
CCN(CCCc1ccccc1)CCCc1ccccc1,-0.137% [at 18.6 µM],–
CCCCCCCCCCCCOCCOS(=O)(=O)O,-0.0164%,–
CCNCCO,0.101%,–
O=C(CC(=O)C(F)(F)F)c1ccccc1,-0.004% [at 95.7 µM],–
CCCCCCCOC(=O)CCC,-0.313%,–
O=[N+]([O-])c1nccn1CO[C@@H](CO)[C@H](O)CO,0.073% [at 46 µM],–
CCCCNc1ccc(C(=O)OCCN(CC)CC)cc1,-0.074% [at 46 µM],–
C[C@@H]1CN(c2c(F)c(F)c3c(=O)c(C(=O)O)cn(C4CC4)c3c2F)C[C@H](C)N1,-0.341% [at 46 µM],–

# Test: qHTS assay to test for compound auto fluorescence at 460 nm (blue) in HepG2 cell free culture (AID 720685)
# Conditions: Cell-free culture medium, blue autofluorescence 405/460 nm; series mostly up to 91.3 µM; fluorescence, % of fluorescent control: at the top concentration
# Method in brief: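 Compound (23 nL) or DMSO pinned into cell-free MEM with 10% FBS; blue fluorescence read at 405/460 nm excitation/emission, expressed as auto-fluorescence equivalency to triamterene.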
Compound,"fluorescence, % of fluorescent control",outcome
O=CCCc1ccccc1,-0.0784%,–
CC1=C2[C@H](/C=C(\C)C(=O)O)CC[C@@H](C)[C@H]2CC1,-0.177% [at 95.7 µM],–
CCOc1ccc(NC(N)=O)cc1,-0.001%,–
CCC/C=C/CO,-0.0119%,–
CN1C(=O)CC(c2ccccc2)C1=O (configuration not stated),-0.0327% [at 46 µM],–
Cc1c[nH]c(=S)[nH]c1=O,-0.067%,–
CC1=NN(c2cc(Cl)c(S(=O)(=O)O)cc2Cl)C(=O)C1N=Nc1ccc(S(=O)(=O)O)cc1 (configuration not stated),-0.0481%,–
CCOc1ccc(OCC)c(Cl)c1,0.014%,–
Cc1ccc([N+](=O)[O-])c(N)c1,0.0588%,–
CCCCN1C[C@H](O)[C@@H](O)[C@H](O)[C@H]1CO,0.0359% [at 46 µM],–
CN1CCN(C2=Nc3ccccc3Oc3ccc(Cl)cc32)CC1,-0.0109% [at 18.6 µM],–
CC(C)O,–,inactive
